Giardia FBPA inh = qHTS Assay for Inhibitors of Fructose-1,6-bisphosphate Aldolase from Giardia Lamblia | A8B2U2 | purified Giardia FBPA | Potency, µM (doses to about 59.6 µM), inactives show at the highest dose activity, negative = inhibition, hits mostly inhibitors | actives 0.71% (n = 290,000) | AID 2451, 2010; further: potency means the concentration at half of the fitted maximal effect; nearly all actives have a fitted effect of over 55% in size
Target sequence (A8B2U2 whole entry, looked up): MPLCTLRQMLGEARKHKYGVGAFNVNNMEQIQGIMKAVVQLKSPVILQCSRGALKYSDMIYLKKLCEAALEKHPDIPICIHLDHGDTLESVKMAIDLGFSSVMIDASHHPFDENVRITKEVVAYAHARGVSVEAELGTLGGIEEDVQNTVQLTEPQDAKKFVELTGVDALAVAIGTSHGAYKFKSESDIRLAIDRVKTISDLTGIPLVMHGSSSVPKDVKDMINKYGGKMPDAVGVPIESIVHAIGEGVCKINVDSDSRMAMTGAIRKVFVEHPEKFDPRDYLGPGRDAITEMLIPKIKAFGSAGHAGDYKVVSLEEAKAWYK
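Giardia FBPA (40 nM reagent) was preincubated 10 min at RT with compound (up to 57.5 uM final), then substrate plus GAPDH/TPI/NAD/arsenate coupling system with diaphorase/resazurin was added; resorufin fluorescence (525/598 nm) was read after 20 min.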
HCMV inh = qHTS Assay for inhibitors of the human cytomegalovirus (HCMV); activity change, negative = inhibition, % at 57.5 µM; HFF cells, HCMV-luciferase reporter, 72 h; stronger effect = lower value; actives 4.5% (n = 410,000); in the data active means activity change below about -60%; inconclusive means no clear call, values can overlap the other calls; inactive means above about -39%
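Two compound doses tested in HFFs infected with HCMV-luciferase, MOI 1 PFU/cell, 72 h at 37C. Lysate luminescence read with OneGlo; data normalized against buffer-only and 10uM Salinomycin inhibitor controls.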
Pf growth 48h = Primary qHTS for delayed death inhibitors of the malarial parasite plastid, 48 hour incubation | P. falciparum luciferase growth in erythrocytes, 48 h | Potency, µM (doses to about 28.7 µM), for inactives: at the top dose activity change, negative = inhibition, most hits filed as inhibitors | actives 5.9% (n = 310,000); further: potency means the concentration at half of the fitted maximal effect
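In quantitative HTS format, infected erythrocytes bearing luciferase-reporter parasites were treated for a single generation at 37 C. Luminescence after adding detection reagent served as the growth measure.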
Pf growth 96h = Primary qHTS for delayed death inhibitors of the malarial parasite plastid, 96 hour incubation; Potency, µM (doses to about 28.7 µM), inactives show at the top dose activity change, negative = inhibition, hits mostly inhibitors; AID 504834, 2011; P. falciparum luciferase reporter growth, 96 h; actives 6.9% (n = 320,000); further: potency means the concentration at half of the fitted maximal effect
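Compounds incubated with erythrocytes infected by luciferase-expressing P. falciparum (2% hematocrit, 0.05% parasitemia final) for 96 hours, 37 C in 5% CO2. Growth inhibition scored as decreased luciferase luminescence.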
Sm TGR inh = qHTS Assay for the Inhibitors of Schistosoma Mansoni Peroxiredoxins | Schistosoma mansoni thioredoxin glutathione reductase (TGR), Q962Y6 | purified TGR, DTNB reduction, TNB absorbance 405 nm | Potency, µM (series often up to 114 µM), inactives show at the top dose activity change, negative = inhibition, most hits filed as inhibitors | actives 3% (n = 360,000) | AID 485364, 2010; further: potency means the concentration at half of the fitted maximal effect; nearly all actives have a fitted effect of over 60% in size
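Kinetic colorimetric format: TGR-catalysed, NADPH-driven DTNB reduction monitored via TNB absorbance. Enzyme dispensed at 20 nM; compound exposure 15 min at room temperature before reaction start.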
* = called active by the depositor; ? = inconclusive; nt = no result shown. Hits are enriched below; roughly 14% of the tested compounds scored in any of these assays. Unless noted, the call rests on the fitted dose curve; in most records, active means well fitted curve in the direction sought with a large enough effect; inconclusive means small, poorly fitted or top-dose-only effect, or another doubt; inactive means no such curve, though single readings can be large; an effect the other way counts as inactive or inconclusive. On the % scale 0 is the no-effect control and ±100 the full control effect.

SMILES	Giardia FBPA inh	HCMV inh	Pf growth 48h	Pf growth 96h	Sm TGR inh
COCCNC(=O)C(C)(C)n1cc(NC(=O)COCc2ccccc2)cn1	nt	1	nt	nt	nt
CCCCCCOc1ccc(NC(=O)CC2C(=O)N(CC)C(=S)N2Cc2ccco2)cc1 (centres undefined)	-6%	-90*	-20%	3%	-4%
Cc1ccc(NC(=O)Cn2nc(C(=O)O)c3ccccc3c2=O)cc1S(=O)(=O)N1CCCCCC1	nt	-34	nt	nt	nt
CCN(CC)S(=O)(=O)N1CCC(C(=O)NCc2ccc3c(c2)OCO3)CC1	-5%	-23	-10%	2.6µM*	10%
COc1ccc(CNc2ncncc2-c2ccccc2C(F)(F)F)c(OC)c1	5%	nt	nt	nt	nt
COc1ccc(NC(=O)N2c3ccc(OC)cc3[C@@H](NC(=O)OCc3ccccc3)[C@H](C)[C@H]2c2ccccc2)cc1	nt	3	nt	nt	nt
Cc1c(/C=N/Nc2ccc(F)cc2)c(O)n(C)c(=O)c1C#N	?	-16	-12%	21%	25µM*
CC1(c2ccccc2Br)NC(=O)N(CC(=O)NC2CCCCC2)C1=O (centres undefined)	nt	-12	?	12µM*	7%
CC(=O)Nc1ccc(S(=O)(=O)NNC(=O)COc2ccc(C)cc2)cc1	0%	?	12%	3%	-14%
Nc1cc(SCc2ccc(Cl)cc2Cl)ncn1	nt	3	nt	nt	nt
O=C(CSc1nnc2c(n1)[nH]c1ccccc12)Nc1cccc(S(=O)(=O)N2CCOCC2)c1	-2%	-10	?	15µM*	2%
C[C@H]1Cn2cnc(C(=O)N(C)Cc3ccccc3)c2C(=O)N1	nt	-8	nt	nt	nt
CCCS(=O)(=O)c1c(S(=O)(=O)CCC)c2cnccn2c1C(=O)c1ccc(CC)cc1	-2%	-12	3.3µM*	nt	-3%
O=C1Nc2cc(Br)ccc2C1(O)c1ccccc1O (centres undefined)	7%	?	?	?	6%
Oc1ccc(Cl)cc1Nc1nc(NCC2CCCO2)c2ccccc2n1 (centres undefined)	nt	-13	nt	nt	nt
CCc1ccccc1N1CC(c2nc3ccccc3n2CCC2CCCCC2)CC1=O (centres undefined)	nt	-108*	nt	nt	-3%
O=S(=O)(c1ccc(NC(=S)NCc2cccnc2)cc1)N1CCCCC1	2%	-27	-24%	?	32µM*
Cc1ccc(S(=O)(=O)c2cc3ccccc3nc2N)cc1	3%	-40	?	9.3µM*	6%
O=Cc1cn(Cc2cccc(F)c2)c2ccccc12	-5%	2	-2%	19%	22%
O=C(/C=C/c1ccco1)Oc1cc(Br)cc(/C=N/NC(=O)c2ccccc2O)c1	-8%	-101*	1.9µM*	30%	-6%
O=C(NC(=S)NNS(=O)(=O)c1ccccc1)c1ccc([N+](=O)[O-])cc1	?	-21	-9%	?	20µM*
CC(=O)c1nn(-c2cccc(Br)c2)cc1C(=O)c1ccc(C)cc1	-2%	-69*	nt	-15%	-7%
Cc1ccc(C(=O)N2CCN(CCc3ccncc3)CC2)cc1	nt	5	nt	nt	-28%
Cc1cccc([C@@H]2[C@@H]3C(=O)N(Cc4ccccc4)C(=O)[C@@H]3[C@]3(C)C(=O)N(c4cccc(F)c4)C(=O)N23)c1	nt	-14	10µM*	?	1%
Cc1noc(C)c1-c1nccc(NCc2cccnc2)n1	-5%	nt	nt	nt	nt
COc1ccc(-n2nc3c(N4CCCC(C(=O)NCCc5ccccc5C)C4)nnc(C)c3c2C)cc1 (centres undefined)	nt	-87*	nt	nt	-2%
CCc1cc(=O)oc2c(CNCc3ccc(OC)cc3OC)c(O)c(Cl)cc12	?	160	?	?	0%
c1ccc2c(C[C@@H]3CNCCN3CC3CCCCC3)cccc2c1	nt	-63*	?	12µM*	-10%
Cc1sc(N/N=C/c2ccco2)nc1-c1ccccc1	-11%	-29	?	?	-1%

From PubChem BioAssay
